Test: blockers of RIG-like receptor reporter activation – cell-based, Sendai virus stimulus, luciferase, 10K MLSCN set, TLR/RLR signaling modifier project, primary screen (AID 602276);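 further: firefly luciferase from ISG56 promoter only with Renilla not read in this screen; 0% = Sendai virus plus DMSO and 100% = medium plus DMSO without virus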
Settings: HEK293 RL24 IRF3 luciferase reporter, at 10 µM, hits give high values;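 active means inhibition at or above 50% at 10 µM; inactive means inhibition below 50%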

inhibition, inactive:
O=C(NCC1CCCCN1)c1cc(OCC(F)(F)F)ccc1OCC(F)(F)F (configuration not stated) -8.5%
CN1CCN(C2=Nc3cc(Cl)ccc3Nc3ccccc32)CC1 2.76%
CCN(CC)CCNC(=O)c1ccc(N)cc1 -2.32%
COc1cc2nc(N3CCN(C(=O)C4CCCO4)CC3)nc(N)c2cc1OC (configuration not stated) 16.1%
O=C(CCCN1CCC(O)(c2ccc(Cl)cc2)CC1)c1ccc(F)cc1 -13%
COc1ccc(-c2coc3cc(O)cc(O)c3c2=O)cc1 -90.2%
CN(C)CCCN1c2ccccc2CCc2ccccc21 -11.2%
CC[C@]1(O)C[C@@H]2CN(CCc3c([nH]c4ccccc34)[C@@](C(=O)OC)(c3cc4c(cc3OC)N(C)[C@H]3[C@@](O)(C(=O)OC)[C@H](OC(C)=O)[C@]5(CC)C=CCN6CC[C@]43[C@@H]65)C2)C1 23.8%
NC(N)=Nc1nc(CSCC/C(N)=N/S(N)(=O)=O)cs1 13.5%
CC(=O)O[C@@]12CO[C@@H]1C[C@H](O)[C@@]1(C)C(=O)[C@H](O)C3=C(C)[C@@H](OC(=O)[C@H](O)[C@@H](NC(=O)OC(C)(C)C)c4ccccc4)C[C@](O)([C@@H](OC(=O)c4ccccc4)[C@H]21)C3(C)C 37.7%
CC[C@H]1CN2CCc3cc(OC)c(OC)cc3[C@@H]2C[C@@H]1C[C@H]1NCCc2cc(OC)c(OC)cc21 -28.7%
Cc1nnc(NS(=O)(=O)c2ccc(N)cc2)s1 -4.22%
